Source: PubChem (National Center for Advancing Translational Sciences (NCATS))
Pf growth 48h: inhibits P. falciparum growth in the first generation, 48 h | AID 504832 | P. falciparum luciferase growth in erythrocytes, 48 h | actives 5.9% (n = 310,000) | Potency, µM (series often up to 28.7 µM), for inactives: at the top dose activity change, negative = inhibition, most hits filed as inhibitors
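In quantitative HTS format, infected erythrocytes bearing luciferase-reporter parasites were treated for a single generation at 37 C. Luminescence after adding detection reagent served as the growth measure.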
HCV inh: blocks hepatitis C virus. Huh7.5.1 HCVcc-Cre infection, luciferase reporter, 44 h. Potency, µM (series often up to 41.8 µM), for inactives: at the highest dose activity change, negative = inhibition, actives largely listed as inhibitors. actives 3.4% (n = 340,000). AID 651820
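HCVcc-Cre virus at an moi near 0.5 was added right after compound to cells cultured 4 h from seeding (1,000 cells/well). Luciferase activity was determined 44 h later, 15 min after substrate addition at RT.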
Pf growth 96h: inhibits malaria parasite growth, 96 h; Potency, µM (doses to about 28.7 µM), for the others: top-dose activity change, negative = inhibition, hits mostly inhibitors; AID 504834; actives 6.9% (n = 320,000); P. falciparum luciferase reporter growth, 96 h
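Parasite growth measured via integrated firefly luciferase reporter in P. falciparum. Infected erythrocytes at 2% hematocrit, 0.05% parasitemia final were treated 96 hours at 37 C under 5% CO2, and luminescence was read.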
AMA1 RON2 block: inhibitors of Plasmodium falciparum AMA1-RON2 interaction; AID 720542; AlphaScreen AMA1-biotinylated RON2 peptide binding; actives 0.2% (n = 360,000); Potency, µM (titrated, usually from 58.2 µM), for inactives: at the top dose activity change, negative = inhibition, usual class: inhibitors;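 note: 0% = vehicle wells and -100% = peptide control; nearly all actives have a fitted effect of over 45% in size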
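AMA1 (3D7) with his tag at 25 nM final met compounds first, then biotinylated RON2 peptide at 25 nM; detection used donor plus acceptor beads, 10 µg/mL apiece, read by AlphaScreen after 30 min at room temperature.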
AmpC detergent: inhibitors of E. coli AmpC beta-lactamase with detergent. P00811. AmpC hydrolysis of nitrocefin, absorbance 480 nm, 0.01% Triton. Potency, µM (top dose mostly 114 µM), inactives show at the top dose activity change, negative = inhibition, usual class: inhibitors. actives 0.041% (n = 370,000). AID 485294;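 note: 0% = no-compound wells and -100% = no-enzyme wells; nearly all actives have a fitted effect of over 25% in size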
Target sequence (P00811 whole entry, looked up): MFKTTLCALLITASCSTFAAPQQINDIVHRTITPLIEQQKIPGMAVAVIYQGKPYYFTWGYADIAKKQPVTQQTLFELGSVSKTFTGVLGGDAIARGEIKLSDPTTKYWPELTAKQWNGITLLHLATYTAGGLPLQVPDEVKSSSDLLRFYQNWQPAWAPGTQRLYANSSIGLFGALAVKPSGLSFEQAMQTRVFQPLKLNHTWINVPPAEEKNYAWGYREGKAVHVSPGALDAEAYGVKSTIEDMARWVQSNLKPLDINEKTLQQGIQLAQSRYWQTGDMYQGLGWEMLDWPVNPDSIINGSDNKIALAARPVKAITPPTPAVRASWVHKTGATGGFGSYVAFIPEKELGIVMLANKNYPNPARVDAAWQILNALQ
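AmpC (5.3 nM in the dispensed reagent) in 20 mM phosphate pH 7.0 with 0.01% (detergent screen) or 0.0001% Triton X-100 was preincubated with compounds for 15 min at room temperature. Nitrocefin was then added from an 800 uM solution, and hydrolysis was followed at 480 nm.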
AmpC no deterg: blocks E. coli AmpC beta-lactamase in detergent-free assay; AID 485341; P00811; Potency, µM (series often up to 57.1 µM), without a hit: at the top dose activity change, negative = inhibition, most hits filed as inhibitors; AmpC nitrocefin hydrolysis, absorbance 480 nm, 0.0001% Triton; actives 0.52% (n = 330,000);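 note: plate controls were no compound for no effect and no enzyme for full effect; nearly all actives have a fitted effect of over 20% in size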
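AmpC (5.3 nM in the dispensed reagent) in 20 mM phosphate pH 7.0 with 0.01% (detergent screen) or 0.0001% Triton X-100 was preincubated with compounds for 15 min at room temperature. Nitrocefin was then added from an 800 uM solution, and hydrolysis was followed at 480 nm.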
Active calls of the source: *; ? = inconclusive; · = not tested or not shown; [ ] = another dose, or the depositor's remark. Only some compounds are listed: those with a hit (about 11% of all), similar ones and a draw of the others. Calls come from the whole dose curve; as a rule, active = well fitted curve in the direction sought with a large enough effect; inconclusive = small, poorly fitted or top-dose-only effect, or another doubt; inactive = no such curve, though single readings can be large; an effect the other way counts as inactive or inconclusive. Unless noted, % is set by controls: 0 for no effect and ±100 for the full control effect; potency is the fitted concentration of half-maximal effect.

SMILES	Pf growth 48h	HCV inh	Pf growth 96h	AMA1 RON2 block	AmpC detergent	AmpC no deterg
CCc1ccc(NC(=O)Cn2c(=O)n(Cc3ccc4c(c3)OCO4)c(=O)c3oc4ccccc4c32)cc1	·	·	·	·	-6%	·
Cc1cccc(N(C(=O)c2ccc(CN3CCOCC3)o2)C(C(=O)NC(C)(C)C)c2ccc(F)cc2)c1 (stereo unspecified)	8.3µM*	-9%	?	-6%	?	50%
CN1CCN(CC(O)(c2ccc(Cl)cc2)c2ccc(Cl)cc2)CC1	9.3µM*	3.2µM*	15µM*	-6%	?	102%
O=[N+]([O-])c1ccc(/C=N/Nc2nc(N3CCOCC3)nc(N3CCOCC3)n2)cc1	-8%	·	-3%	·	-5%	-10%
C=CCOc1ccc(C(=O)Nc2ccccc2C(=O)NCc2cccnc2)cc1	12µM*	-28%	12%	-1%	-15%	-13%
Cc1cc(C)nc(SCc2nnc(SCC(=O)N3CCCc4ccccc43)o2)n1	-21%	?	1.5µM*	-1%	2%	55%
O=C(Cc1ccc(S(=O)(=O)N2CCOCC2)s1)Nc1cc(Cl)ccc1Cl	13µM*	-4%	?	-6%	?	-42%
CC(=O)c1ccc(NC(=O)c2nc(-c3ccccc3)n(-c3ccc(C)cc3)n2)cc1	·	·	·	·	-3%	·
Cc1nn2c(=O)cc(COC(=O)c3ccc(NC(=O)c4cccc(Br)c4)cc3)nc2s1	·	·	·	·	-3%	·
Fc1cccc(-n2ncc3c2ncn2nc(Cc4ccccc4)nc32)c1	·	·	·	·	-4%	·
Cc1ccc(S(=O)(=O)N2CCN(C(=O)/C=C/c3ccccc3)CC2)cc1C	4.1µM*	?	13µM*	-3%	0%	9%
CNC(=O)c1ccc(NC(=O)CC23CC4CC(CC(C4)C2)C3)cc1	-19%	-2%	-11%	8%	1%	4%
Cc1ccc(SCC(=O)Nc2ccc(O)c(-c3nc4cc(C)ccc4o3)c2)cc1	·	·	·	·	23%	·
O=C(c1cc2ccccc2oc1=O)N(Cc1ccccc1F)C1CCS(=O)(=O)C1 (stereo unspecified)	19%	10%	5.2µM*	-3%	-9%	-19%
O=C(NCCC1CCCCN1S(=O)(=O)c1cccs1)C(=O)Nc1ccccc1F (stereo unspecified)	3%	8.9µM*	-5%	19%	-4%	-24%
FC(F)(F)c1cccc(N2CCN(Cc3nnc(-c4ccc5c(c4)OCO5)o3)CC2)c1	·	·	·	·	13%	·
Cc1cc(N2CCOCC2)ccc1/C=C1\NC(=O)N(Cc2ccccc2)C1=O	-18%[1.15 µM]	?	?	-5%	7%	-6%
CC(C)Sc1nc2sc3c(c2c2nnc(SCC(=O)NCc4ccco4)n12)CCCC3	6.6µM*	11%	?	-9%	-10%	-14%
COCCCNC(=O)C(=O)NCC(c1ccc2c(c1)OCO2)N1CCOCC1 (stereo unspecified)	·	·	·	·	2%	·
Cc1ccc(Cl)c(OCC(=O)Nc2ccc3c(c2)OCCO3)c1	113%	10µM*	·	10%	1%	?
COc1ccc2oc(=O)c(/C(C)=N/Nc3nc(-c4cc(C)ccc4C)cs3)cc2c1	13%	-15%	?	31%	-11%	-48%
Cc1ccc2nc3c(c(Nc4ccc(O)cc4)c2c1)CCC3	2.3µM*	?	-87%	0%	2%	-15%
CCc1ccc(/C=C2/SC(N3CCOCC3)=NC2=O)cc1	?	-31%	2%	3%	3%	34%
COC(=O)C1=C(C)N(CCCC(=O)O)C(=O)NC1c1ccc(-c2ccccc2)cc1 (stereo unspecified)	-16%	7%	?	-10%	?	-14%
COc1cc(C(=O)Nc2ccc(OCc3cc(=O)n4cccc(C)c4n3)cc2)cc(OC)c1OC	·	·	·	·	0%	·
SMILES	Pf growth 48h	HCV inh	Pf growth 96h	AMA1 RON2 block	AmpC detergent	AmpC no deterg
Fc1ccc(Oc2nc(-c3ccccc3)nnc2C(F)(F)F)cc1	1%	16%	-6%	3%	2%	-4%
CCN(CC)C(=O)C1CCCN(C(=O)c2cc(COc3ccc4ncccc4c3)on2)C1 (stereo unspecified)	-22%	?	-8%	3%	-2%	90%
O=C(Nc1cccc(S(=O)(=O)N2CCCCC2)c1)c1ccc2c(=O)n3c(nc2c1)CCCCC3	?	6.3µM*	13µM*	0%	-5%	38%
COc1ccc(OC)c(CNC(=O)c2cc(=O)[nH]c3ccc(S(=O)(=O)N4CCCCC4C)cc23)c1 (stereo unspecified)	·	·	·	·	-7%	·
Cc1cccc(NC(=O)CN2C(=O)CSc3ccc(S(=O)(=O)N4CCCC4)cc32)c1C	·	·	·	·	17%	·
O=c1c2ccccc2c(-c2ccc(Cl)cc2)nn1-c1ccccc1	3.3µM*	?	?	-5%	-12%	-10%
COc1ccc(Nc2nc(N)nc(CSc3nccc(C)n3)n2)cc1	16%	-8%	5.2µM*	-9%	?	-23%
O=C(COCc1cc(-c2cccs2)on1)N1CCN(c2cccc(Cl)c2)CC1	·	·	·	·	4%	·
CCOC(=O)N1CCc2c(sc3c2c(=O)n(-c2ccc(Cl)cc2)c(=O)n3CC(C)C)C1	·	·	·	·	7%	·
Cc1c(C(O)CN2CCN(Cc3ccc4c(c3)OCO4)CC2)c2ccccc2n1C (stereo unspecified)	?	18µM*	?	-20%	?	38%
CCOc1ccc(-c2nc(N)ncc2-c2ccc(OC)cc2)c(O)c1	?	?	?	-7%	?	-3%
CCOc1cc(/C=C2\SC(N)=NC2=O)ccc1O	0%	26%	?	113%	6%	-30%
COc1ccc(-c2cc(C)no2)cc1S(=O)(=O)N1CCN(c2ccccn2)CC1	-19%	13µM*	-9%	-6%	-6%	129%
Cc1ccc(Cn2c(=N)n(CC(O)c3ccco3)c3ccccc32)cc1 (stereo unspecified)	?	?	·	-5%	3%	-26%
O=C(Nc1ccc(Oc2ccccc2)cc1)c1cnc2n(c1=O)CCS2	·	?	13µM*	-5%	-2%	-12%
COC(=O)c1ccc(/C=N/NC(=O)CC(=O)NC2CCCCC2)cc1	2%	10%	31%	-15%	-12%	-20%
Cc1cccc(N2CCN(CCCNC(=O)c3ccc(NC(=O)C4=CSCCO4)cc3)CC2C)c1 (stereo unspecified)	?	11µM*	-3%	?	-6%	117%
Clc1ccc(OCCN2CCN(c3ncnc4sccc34)CC2)cc1	95%	0.32µM*	?	-6%	-12%	153%
COc1ccc(-c2nc3c(c4nnc(SC(C)C(=O)Nc5ccc(C)cc5)n24)COC(C)(C)C3)cc1 (stereo unspecified)	7.4µM*	?	2.6µM*	-4%	-9%	-22%
CCCCC(=O)Nc1nnc(SCc2cc(=O)n3cc(C)ccc3n2)s1	·	·	·	·	19%	·
O=C(O)c1ccc(-n2nc(C(F)(F)F)c3c2CCCC3)cc1	15%	-12%	?	-1%	0%	-31%
C=CCn1c2ccccc2c(=O)c2cc(C#CC[C@@H](C)O)ccc21	0%	13µM*	?	46%	-5%	28%
